The term inhibition denotes the drop in the measured response relative to a control, in per cent.

SMILES strings stand for the structures. The whole screen tested about 360,000 compounds, of which about 4,500 (1.2%) were called active. The sample holds actives, similar compounds and a random draw of the others, so the mix is not that of the screen. No stated cut-off is given here; in the data, active means inhibition above about 30%; inactive means the rest.

Results on 91 molecules are retold here after PubChem BioAssay AID588335 (The Scripps Research Institute Molecular Screening Center, 2011).

The experiment is described as follows: GDH-TPI coupling enzyme inhibitors, primary screen, artefact control for M. tuberculosis FBA inhibitor project, biochemical, absorbance, full deck (AID 588335).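 Further: 0% = DMSO wells and 100% = wells lacking the enzyme.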 The following applies: GDH-TPI coupled enzyme counterscreen, NADH absorbance; at 4.8 µM; active compounds read high. (In general: The purpose of a counterscreen is to sort out artefacts and off-target activity.)
For `COC(=O)C1=NN(c2ccccc2)C2C(=O)N(c3ccccc3OC)C(=O)C12` (stereo unspecified), the inhibition was 21% (inactive). For `O=C(Cc1c(F)cccc1Cl)N1CCN(C(=O)c2ccco2)CC1` the value was -4.08% (inactive).

As for `Cc1ccc(NN=Nc2nc3c([nH]2)c(=O)n(C)c(=O)n3C)cc1`, the inhibition was 2.21% (inactive). To `O=C(O)c1ccc(NN=CC2=C(N3CCOCC3)/C(=C/c3ccccc3)CC2)cc1` belongs 22.9% (inactive).

Turning to `COc1ccc(/C=C2\N=C3CCCN3C2=O)cc1`, the inhibition was 45.7% (active). For `Cc1cccc(CCNS(=O)(=O)c2ccc(S(=O)(=O)NC3CCCC3)cc2)c1` the value was 10.9% (inactive); for `CCC1=C(OC(=O)N(CC)CC)N2C(=O)OC(=NCC3CC3)[C@]2(C)[C@H]2C1=CC[C@H]1C(=O)N(CC(=O)OC)C(=O)[C@H]12`, 9.36% (inactive). In the case of `CCOc1nc(OCC)nc(-n2cc(-c3ccccc3)nn2)n1`, the inhibition was -5.88% (inactive).

With `Cc1[nH]n(C)c(=O)c1N=Nc1ccc(S(C)(=O)=O)cc1`, the inhibition is 33.3% (active). For `COc1cc(NC(=O)C2=CC(c3ccco3)=NS(=O)(=O)N2C)cc(OC)c1OC` the value was 30.4% (inactive).

As to `C[C@@H]1CN([C@H](C)CO)C(=O)c2cc(Br)cnc2O[C@@H]1CN(C)Cc1cncnc1`, the inhibition is 13.4% (inactive). For `Cc1ccc(C)c(N2CCN(C(=O)CCc3nc(-c4cccc(C(F)(F)F)c4)no3)CC2)c1` the value was 0% (inactive); for `CCOc1cc(/C=N/NC(=O)c2ccncc2)cc(Br)c1O`, 0% (inactive).

Turning to `O=C1CN(C(=O)CN2C(=O)NC3(CCCCC3)C2=O)c2ccccc2N1`, the inhibition is 7.32% (inactive). `CC1CCc2c(sc(NC(=O)c3ccc(Cn4cc(Br)cn4)o3)c2C(N)=O)C1` (stereo unspecified): the inhibition is 7.5% (inactive). For `COc1ccc2sc(-c3ccc(N(C)C)cc3)c(-c3ccc4cc[nH]c4c3)c2c1` the value was 33.5% (active); for `Oc1ccc(/C=N/N(Cc2ccccc2)c2ccccc2)cc1`, 11.2% (inactive). For `COc1ccccc1-n1ccnc(SCC(=O)NC2CCCCC2)c1=O` the value was 7.32% (inactive); for `COC(=O)c1sc2[nH]c(=S)n(N)c(=O)c2c1C`, 31.6% (active). For `CCOc1cccc2cc(C(=O)OCC(=O)Nc3c(C)cccc3CC)c(=O)oc12` the value was 11.9% (inactive); for `Cc1ccc(S(=O)(=O)N(NC2=NS(=O)(=O)c3ccccc32)C(=O)c2ccccc2)cc1`, 4.78% (inactive); for `COc1cc(C(=O)NN(CCC#N)C2=NS(=O)(=O)c3ccccc32)cc(OC)c1OC`, 4.46% (inactive). For `O=C(CNS(=O)(=O)c1ccc2c(c1)OCCCO2)N1CCN(c2ccc(F)cc2)CC1`, the inhibition was 6.99% (inactive). For `CN(C(=O)c1cccc(NC(=O)Cc2ccc([N+](=O)[O-])cc2)c1)C1CCC1` the value was 6.17% (inactive); for `O=C(COC(=O)/C=C/c1cn(-c2ccccc2)nc1-c1cccnc1)Nc1ccc(Cl)cc1Cl`, -1.11% (inactive); for `CCc1nnc(NC(=O)c2cc(S(=O)(=O)N3CCN(CC)CC3)ccc2Cl)s1`, 7.27% (inactive). For `Cn1c(SCC(=O)N2CCOCC2)nnc1-c1ccc(NC(=O)c2ccccc2F)cc1` the value was 0% (inactive). With `O=C(Cc1ccccn1)c1ccc(O)cc1O`, the inhibition was 33.6% (active). As to `O=C(CSc1ccccn1)Nc1nc2c(ccc3ccccc32)s1`, the inhibition is 13.6% (inactive).

Consider `COc1cccc(/C=C/c2ccc3ccccc3n2)c1OC(C)=O`, for which the inhibition is 22.8% (inactive). To `Cc1cc(/C=N/NC(=O)CC2(C)OCCO2)c(C)n1-c1ccc(Cl)c(Cl)c1` belongs 0.72% (inactive). For `O=C(Nc1ccc(C(=O)O)cc1)/C(=C/c1ccc([N+](=O)[O-])cc1)NC(=O)c1ccccc1` the value was 32.9% (active). As to `C=CCn1c(=NC(=O)c2ccc(S(=O)(=O)N3CCCC3)cc2)sc2cc(NC(C)=O)ccc21`, the inhibition was 28.4% (inactive). For `C/C(=N\NC(=S)Nc1ccc(C)cc1)c1cc2ccccc2o1` the value was 77.5% (active); for `Cc1cc(/C=C2/SC(=O)N(CC(=O)N3CCCC3)C2=O)ccc1N1CCOCC1`, 1.85% (inactive).

As for `CC1CC(=NNC(=O)C2COc3ccccc3O2)CC(C)(C)C1` (stereo unspecified), the inhibition is -8.18% (inactive).

As to `CNC(=S)N/N=C/c1ccc(OCc2ccccc2)c(Br)c1`, the inhibition is 3.82% (inactive). To `CCSc1nc2sc3c(c2c(=O)n1-c1ccc(C)cc1)CCN(C)C3` belongs 30.7% (active); to `Cc1nc2ccc(S(=O)(=O)N(C)CC(=O)NC(C)c3ccccc3)cc2s1` (stereo unspecified), 14.8% (inactive); to `CN(CC(=O)NCCc1ccc(S(N)(=O)=O)cc1)CC(=O)Nc1ccc(Cl)cc1`, 2.64% (inactive). To `COc1ccc(C#Cc2c(-c3ccc(OC)cc3)oc3ccc(-c4ccc5c(c4)OCO5)cc23)cc1` belongs 5.83% (inactive). To `Cc1ccccc1-n1c(C)cc(/C=N/NC(=O)c2ccc(CN3CCOCC3)cc2)c1C` belongs 18.1% (inactive); to `CC(C(=O)NC1CCCCC1)N1C(=O)c2cccc3cccc1c23` (stereo unspecified), 8.59% (inactive); to `CCn1c(SCC(=O)NCC2CCCO2)nc2ccccc21` (stereo unspecified), -11% (inactive).

For the molecule `COc1ccc(S(=O)(=O)N2CCN(C(=O)c3cccs3)CC2)cc1OC`, the inhibition was -5.51% (inactive). To `NC(=S)c1ccc(C(N)=S)o1` belongs 33.3% (active); to `Cc1ccc2c(c1)C1C[N+](C)(CC(=O)c3ccccc3)CCC1N2C(=O)c1ccccc1Cl` (stereo unspecified), -8.62% (inactive). In the case of `CCc1c(C)n([O-])c2c([n+]1=O)CCCCC2`, the inhibition was 6.72% (inactive). For the molecule `CS(=O)(=O)N1CCCC(C(=O)N2CCOCC2)C1` (stereo unspecified), the inhibition is 5.31% (inactive). For `NC(=O)CSc1nnc(NC(=O)c2ccc(Br)o2)s1` the value was 32.8% (active). To `Nc1nnn(CC(=O)N/N=C/c2ccccc2)n1` belongs 10.1% (inactive).

On to `CCC(C)(C)c1ccc(OCC(=O)N(C)C)c(C(C)(C)CC)c1`, for which the inhibition was 1.89% (inactive). To `O=C(Nc1cccc(F)c1)[C@@H]1CCCN1` belongs -7.69% (inactive); to `CCC(=O)Nc1c(S(=O)(=O)c2ccccc2)c2nc3ccccc3nc2n1Cc1ccccc1`, 27% (inactive); to `O=C(N/N=C/c1ccc(Br)o1)c1cncc(Br)c1`, 33.6% (active). On to `Cc1cc(C(=O)N2CCCC2(C)C(=O)O)c(C)o1` (stereo unspecified), for which the inhibition is -1.83% (inactive). For `Cc1ccc(C(=O)NNC(=O)c2cc3cc4ccccc4nc3s2)cc1` the value was 10.2% (inactive); for `CCCCN(C(=O)c1ccc2ccccc2c1)c1c(N)n(CCCC)c(=O)[nH]c1=O`, 1.27% (inactive); for `CN(C)/C=C1/C(=O)Nc2ccccc21`, 36.4% (active). For `CCCSc1nc2sc3c(c2c(=O)n1-c1ccc(OC)cc1)CCN(C)C3` the value was 14.5% (inactive). To `COc1ccc(CC(=O)Nc2cc(S(=O)(=O)N3CCCCC3)ccc2N2CCN(C)CC2)cc1` belongs -4.44% (inactive); to `CCCN(CC(=O)NC(=O)NC1CCCCC1)CC(=O)Nc1cc(Cl)ccc1Cl`, -7.58% (inactive).

For the molecule `COc1ccc(O)c(/C=N/N=C/c2cccc([N+](=O)[O-])c2)c1`, the inhibition was -12.3% (inactive). `O=C(NCCN1C(=O)S/C(=C\c2cccnc2)C1=O)c1cccc(OC(F)F)c1`: the inhibition was 8.86% (inactive). To `CCCCn1c(N)c(N(CCC(C)C)C(=O)COC(=O)c2ccc(CC)cc2)c(=O)[nH]c1=O` belongs 9.06% (inactive). For `CC(C)(C)c1nnc2sc(SCC(O)=C(C#N)c3nc4ccccc4[nH]3)nn2c1=O` the value was 9.05% (inactive).

For the molecule `COc1ccc(Br)cc1CN(C)CC(=O)Nc1cc(Cl)cc(Cl)c1`, the inhibition was -4.49% (inactive). On to `C=CCOC(=O)C1=C(C)N=C2SCCC(=O)N2C1/C=C/c1ccccc1OC` (stereo unspecified), for which the inhibition was 6.07% (inactive). For the molecule `CCC(=O)c1ccc(OC(=O)/C=C/c2cc(OC)c(OC)c(OC)c2)cc1`, the inhibition is 14.9% (inactive). For `CCOC(=O)c1c(NC(=S)SC)sc(C(=O)N2CCc3ccccc3C2)c1C` the value was 1.83% (inactive); for `CCCC(=O)N1CCC(CCC(=O)NC2CC2)CC1`, -6.29% (inactive); for `OC(c1ccccc1)c1nc(-c2cnc3ccccc3c2)cs1` (stereo unspecified), -3.54% (inactive). For `CC1(Oc2ccc(Cl)cc2)CCN(Cc2csc3ccccc23)C1` (stereo unspecified) the value was -8.04% (inactive). For `COc1ccc(-c2cc(=O)oc3cc(OCC(=O)N[C@@H](Cc4c[nH]c5ccccc45)C(=O)O)ccc23)cc1` the value was 32.4% (active).

Regarding `COc1ccccc1CC(=O)Nc1ccc(S(=O)(=O)N2CCCC2)cc1`, the inhibition was 3.02% (inactive). For `CC(C)=CCCC(C)CN1CCC(n2nccc2NC(=O)c2ccccc2)CC1` (stereo unspecified) the value was -14.4% (inactive); for `Cc1ccc(C(=O)NNc2ncnc3ccccc23)cc1`, 43.8% (active). To `COc1ccc2c(c1)CCc1cn3ncc(C#N)c3nc1-2` belongs 2.17% (inactive); to `COc1ccccc1C(=O)N/C(=C/c1ccco1)C(=O)Nc1ccc(C(=O)O)cc1`, 1.49% (inactive). To `CC(C)OCCCNC(=O)CNC(=O)c1cccs1` belongs 3.27% (inactive); to `Cc1cccc(S(=O)(=O)N2CN(CC3CCCO3)c3nc4ccccc4nc32)c1` (stereo unspecified), 11.8% (inactive). Consider `CCn1c(NC(=O)c2ccccc2)c(-c2cccs2)c(=O)c2ccccc21`, for which the inhibition is 32% (active). Consider `O=C(CNC(=O)C(c1ccccc1)c1ccccc1)N/N=C\c1ccc2c(c1)OCO2`, for which the inhibition is 6.25% (inactive). Turning to `CN(C)c1ccc(/C=N/NC(=O)c2ccc(Cn3cc(Br)cn3)o2)cc1`, the inhibition was 30.7% (active).

Turning to `C/C(=C(\C#N)C(=O)NCCCN1CCOCC1)N(C)C`, the inhibition was 7.8% (inactive).

`CCOc1cc(/C=N/NC(=O)c2c(C)nc3ccc(Cl)cn23)ccc1O`: the inhibition was 52.2% (active).

Turning to `CCCCCCCC(=O)OC(CN1CCCCCC1)CN1CCCC1=O` (stereo unspecified), the inhibition is 4.02% (inactive). For `O=C(NNc1ccccc1Cl)C(O)(c1cccc(C(F)(F)F)c1)c1cccc(C(F)(F)F)c1` the value was 10.2% (inactive). For `COc1ccccc1C(=O)Nn1c(-c2cccs2)nc2ccccc2c1=O` the value was 17.9% (inactive); for `COc1ccc(/C=N/Nc2nc3ccccc3o2)cc1OC`, 44.1% (active). Regarding `COc1ccc(C2NCCCC2c2ccccc2)cc1` (stereo unspecified), the inhibition was -3.45% (inactive).
